Assay results published in PubChem BioAssay (NCI).
About 83,000 compounds went through this panel and 20% of them were active in at least one assay; those are over-represented in the sample as a whole.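 Assay: single dose, 48 h. Readout: percent growth (0 = no net growth; negative = cell death). Active: <10.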 Calls of active or inactive are those of the source.

Legend:
Assay in all cases: NCI-60 one-dose screen, 48 h (100 = growth as untreated, 0 = no growth, -100 = all killed)
Settings in all cases: 10 µM
HCT-15 colon = test system: HCT-15 colon
HT29 colon = test system: HT29 colon
SNB-75 CNS = test system: SNB-75 CNS
SNB-19 CNS = test system: SNB-19 CNS
U251 CNS = test system: U251 CNS
PC-3 prostate = test system: PC-3 prostate
SK-MEL-5 melanoma = test system: SK-MEL-5 melanoma
UACC-62 melanoma = test system: UACC-62 melanoma
LOX IMVI melanoma = test system: LOX IMVI melanoma
SK-MEL-28 melanoma = test system: SK-MEL-28 melanoma
SK-MEL-2 melanoma = test system: SK-MEL-2 melanoma
EKVX NSCLC = test system: EKVX NSCLC
UO-31 renal = test system: UO-31 renal
ACHN renal = test system: ACHN renal
CAKI-1 renal = test system: CAKI-1 renal
A498 renal = test system: A498 renal
CCRF-CEM leukemia = test system: CCRF-CEM leukemia
MOLT-4 leukemia = test system: MOLT-4 leukemia
SN12C renal = test system: SN12C renal
TK-10 renal = test system: TK-10 renal

Measured: growth

COC(=O)c1cnc2c(c1)Oc1ccccc1-c1ccnn1-2
inactive: HCT-15 colon 102% | HT29 colon 90.3% | SNB-75 CNS 86.5% | SNB-19 CNS 106% | U251 CNS 90.7% | PC-3 prostate 94.3% | SK-MEL-5 melanoma 94.1% | UACC-62 melanoma 106% | LOX IMVI melanoma 91.3% | SK-MEL-28 melanoma 116% | SK-MEL-2 melanoma 96.3% | EKVX NSCLC 92.1% | UO-31 renal 80.8% | ACHN renal 101% | CAKI-1 renal 86.8% | A498 renal 90.4% | CCRF-CEM leukemia 94.9% | MOLT-4 leukemia 91.1%

CCN(CC)CCn1c(=N)n(CC(O)c2ccc(Cl)c(Cl)c2)c2ccccc21 (stereo not drawn)
inactive: HCT-15 colon 51.2% | HT29 colon 20.1% | SNB-75 CNS 71.8% | SNB-19 CNS 102% | U251 CNS 69.7% | PC-3 prostate 80.8% | SK-MEL-5 melanoma 55.6% | LOX IMVI melanoma 76.1% | SK-MEL-28 melanoma 10.4% | SK-MEL-2 melanoma 96.8% | SN12C renal 83.3% | UO-31 renal 64.3% | TK-10 renal 87.1% | ACHN renal 71.5% | CAKI-1 renal 75.4% | A498 renal 52.5% | CCRF-CEM leukemia 78.9% | MOLT-4 leukemia 79.7%
active: UACC-62 melanoma -30.5%

Cc1ccc(NC(=O)/C=N/O)cc1C
inactive: HCT-15 colon 98.1% | HT29 colon 102% | SNB-75 CNS 84.4% | SNB-19 CNS 102% | U251 CNS 89.8% | PC-3 prostate 86.5% | SK-MEL-5 melanoma 97.6% | UACC-62 melanoma 95.4% | LOX IMVI melanoma 101% | SK-MEL-28 melanoma 104% | SK-MEL-2 melanoma 103% | SN12C renal 103% | UO-31 renal 71.6% | TK-10 renal 122% | ACHN renal 99.1% | CAKI-1 renal 92.1% | CCRF-CEM leukemia 90% | MOLT-4 leukemia 85.7%
active: A498 renal 3.77%

CC(C)OP(=O)(O)c1ncc(-c2ccc(C(F)(F)F)cc2)c(NC2CCCCCC2)n1
inactive: HCT-15 colon 95.4% | HT29 colon 47.5% | SNB-75 CNS 73% | SNB-19 CNS 71.3% | U251 CNS 30.4% | PC-3 prostate 24.2% | SK-MEL-5 melanoma 43% | UACC-62 melanoma 31.6% | LOX IMVI melanoma 64.6% | SK-MEL-28 melanoma 51.4% | SK-MEL-2 melanoma 65.4% | SN12C renal 54.4% | UO-31 renal 60.2% | TK-10 renal 67% | ACHN renal 34.6% | CAKI-1 renal 87% | A498 renal 89.5% | CCRF-CEM leukemia 48.6% | MOLT-4 leukemia 80.4%

O=[N+]([O-])c1cc2ncccc2c2ncccc12
inactive: HCT-15 colon 71.9% | HT29 colon 102% | SNB-75 CNS 88.2% | SNB-19 CNS 96% | U251 CNS 102% | PC-3 prostate 77.8% | SK-MEL-5 melanoma 72.1% | UACC-62 melanoma 76.4% | LOX IMVI melanoma 45.5% | SK-MEL-28 melanoma 92% | SK-MEL-2 melanoma 84.9% | SN12C renal 87.2% | UO-31 renal 52.1% | TK-10 renal 106% | ACHN renal 65.3% | CAKI-1 renal 84.2% | A498 renal 111% | CCRF-CEM leukemia 74.9% | MOLT-4 leukemia 61.4%

O=C1/C(=C/c2ccc(O)cc2)Cc2ccc(Cl)cc21
inactive: HCT-15 colon 89.2% | HT29 colon 110% | SNB-75 CNS 73.4% | SNB-19 CNS 93.9% | U251 CNS 95.8% | PC-3 prostate 92.6% | SK-MEL-5 melanoma 79.3% | UACC-62 melanoma 77.3% | LOX IMVI melanoma 84.2% | SK-MEL-28 melanoma 114% | SK-MEL-2 melanoma 93% | SN12C renal 77.8% | UO-31 renal 45.2% | TK-10 renal 127% | ACHN renal 80% | CAKI-1 renal 68.3% | A498 renal 121% | CCRF-CEM leukemia 67.7% | MOLT-4 leukemia 70.3%

N#C/C(=C/c1cc([N+](=O)[O-])ccc1Cl)C(N)=O
inactive: HCT-15 colon 83.4% | HT29 colon 80.3% | SNB-75 CNS 88.9% | SNB-19 CNS 99.7% | U251 CNS 93.6% | PC-3 prostate 88.7% | SK-MEL-5 melanoma 98.8% | UACC-62 melanoma 104% | LOX IMVI melanoma 68.8% | SK-MEL-28 melanoma 105% | SK-MEL-2 melanoma 88.2% | SN12C renal 98.8% | UO-31 renal 72.7% | TK-10 renal 108% | ACHN renal 105% | CAKI-1 renal 86.9% | A498 renal 111% | CCRF-CEM leukemia 63.1% | MOLT-4 leukemia 87.1%

Cc1cc(Nc2cccc(F)c2)nc(NCc2ccccc2)n1
inactive: HCT-15 colon 15.6% | HT29 colon 22.8% | SNB-75 CNS 50.5% | SNB-19 CNS 29.4% | U251 CNS 11.7% | SK-MEL-5 melanoma 33.9% | UACC-62 melanoma 16.7% | LOX IMVI melanoma 18.2% | SK-MEL-28 melanoma 43.9% | SK-MEL-2 melanoma 19.8% | SN12C renal 16.7% | UO-31 renal 20.7% | TK-10 renal 35.7% | ACHN renal 17.1% | CAKI-1 renal 24.1% | A498 renal 24.4% | CCRF-CEM leukemia 12.8% | MOLT-4 leukemia 22.5%
active: PC-3 prostate 1.49%

N=C(N)c1ccc(-c2ccc(-c3cccs3)s2)nc1
active: HT29 colon -20.1% | UO-31 renal 2.6% | A498 renal -25.6%
inactive: HCT-15 colon 12.2% | SNB-75 CNS 41.3% | SNB-19 CNS 87.8% | U251 CNS 28% | PC-3 prostate 43.7% | SK-MEL-5 melanoma 68.6% | UACC-62 melanoma 86.8% | LOX IMVI melanoma 10.5% | SK-MEL-28 melanoma 83.7% | SK-MEL-2 melanoma 97.8% | SN12C renal 60.9% | TK-10 renal 47.3% | ACHN renal 56.7% | CAKI-1 renal 34.2% | CCRF-CEM leukemia 31.6% | MOLT-4 leukemia 17.3%

CC(C)(C)CC(C)(C)c1ccc(O)c(Cc2ccc(Cl)cc2Cl)c1
active: HCT-15 colon -78.7% | HT29 colon -92.4% | SNB-75 CNS -77.7% | SNB-19 CNS -82.9% | U251 CNS -95.3% | PC-3 prostate -65.2% | SK-MEL-5 melanoma -95.1% | UACC-62 melanoma -87.9% | LOX IMVI melanoma -95.4% | SK-MEL-28 melanoma -84.9% | SK-MEL-2 melanoma -76.9% | EKVX NSCLC -77.1% | UO-31 renal -98.7% | TK-10 renal -92.7% | CAKI-1 renal -83.3% | A498 renal -94% | CCRF-CEM leukemia -37.4% | MOLT-4 leukemia -62.7%

Nc1ccc(Sc2ccc3c4c2cccc4c(=O)n2c4ccccc4nc32)cc1
active: UO-31 renal 9.28% | CAKI-1 renal 5.9% | MOLT-4 leukemia -6.87%
inactive: HCT-15 colon 40.5% | HT29 colon 66.7% | SNB-75 CNS 43.7% | SNB-19 CNS 46.3% | U251 CNS 39.9% | PC-3 prostate 50.4% | SK-MEL-5 melanoma 39.4% | UACC-62 melanoma 31.9% | LOX IMVI melanoma 29.2% | SK-MEL-28 melanoma 73.7% | SK-MEL-2 melanoma 84.1% | SN12C renal 19.2% | TK-10 renal 78.6% | ACHN renal 22.1% | A498 renal 58.8% | CCRF-CEM leukemia 44.9%

C#C[C@]1(O)CC[C@H]2[C@@H]3CC[C@H]4CC(F)(F)CC[C@]4(C)[C@H]3CC[C@@]21C
inactive: HCT-15 colon 94.6% | HT29 colon 64.1% | SNB-75 CNS 70.5% | SNB-19 CNS 80.3% | U251 CNS 73.3% | PC-3 prostate 70.7% | SK-MEL-5 melanoma 94.3% | UACC-62 melanoma 78.8% | LOX IMVI melanoma 89.1% | SK-MEL-28 melanoma 74.4% | SK-MEL-2 melanoma 115% | SN12C renal 87.4% | UO-31 renal 102% | TK-10 renal 97.7% | ACHN renal 89.3% | CAKI-1 renal 84.6% | A498 renal 41.1% | CCRF-CEM leukemia 74.7% | MOLT-4 leukemia 95.7%

CN(C)Cc1cccs1
inactive: HCT-15 colon 106% | HT29 colon 104% | SNB-75 CNS 93.9% | SNB-19 CNS 98.9% | U251 CNS 95.9% | PC-3 prostate 70.3% | SK-MEL-5 melanoma 90% | UACC-62 melanoma 95.4% | LOX IMVI melanoma 93.1% | SK-MEL-28 melanoma 102% | SK-MEL-2 melanoma 103% | EKVX NSCLC 103% | UO-31 renal 82.9% | TK-10 renal 101% | ACHN renal 96.7% | CAKI-1 renal 98.3% | CCRF-CEM leukemia 80% | MOLT-4 leukemia 96.3%

FC(F)(F)c1ccc(-c2cnc(Cl)nc2NC2CCCCCC2)cc1
active: U251 CNS 5.17% | PC-3 prostate 1.08% | SK-MEL-5 melanoma -8.26% | SK-MEL-2 melanoma -4.24% | ACHN renal 5.68%
inactive: HCT-15 colon 75.7% | HT29 colon 19.1% | SNB-75 CNS 49.9% | SNB-19 CNS 31.2% | UACC-62 melanoma 16.2% | LOX IMVI melanoma 27.9% | SK-MEL-28 melanoma 37.6% | SN12C renal 18.2% | UO-31 renal 23.5% | TK-10 renal 32.1% | CAKI-1 renal 67.5% | A498 renal 89.9% | CCRF-CEM leukemia 26.3% | MOLT-4 leukemia 85.1%

COc1ccc(-c2nnc(SC/C(=N\O)c3ccccc3)o2)cc1
inactive: HCT-15 colon 97.5% | HT29 colon 95% | SNB-75 CNS 106% | SNB-19 CNS 99.7% | U251 CNS 103% | PC-3 prostate 86.8% | SK-MEL-5 melanoma 97.1% | UACC-62 melanoma 81% | LOX IMVI melanoma 95.1% | SK-MEL-28 melanoma 94.3% | SK-MEL-2 melanoma 102% | EKVX NSCLC 95.8% | TK-10 renal 107% | ACHN renal 101% | CAKI-1 renal 95.1% | A498 renal 80.8% | MOLT-4 leukemia 80.4%

Cc1nc(N)sc1Sc1nc2ccc(Cl)cc2c(=O)n1-c1ccc(Oc2ccccc2)cc1
inactive: HCT-15 colon 55.4% | HT29 colon 55.9% | SNB-75 CNS 96% | SNB-19 CNS 69.4% | U251 CNS 77.2% | PC-3 prostate 48.9% | SK-MEL-5 melanoma 76.1% | UACC-62 melanoma 63.9% | LOX IMVI melanoma 75.5% | SK-MEL-28 melanoma 95.1% | SK-MEL-2 melanoma 96.9% | SN12C renal 73.9% | UO-31 renal 61.8% | TK-10 renal 89% | ACHN renal 78.5% | CAKI-1 renal 73.5% | A498 renal 39.9% | CCRF-CEM leukemia 41.5% | MOLT-4 leukemia 44.3%

CCCCCCCCCCCC(c1ccccc1)N(C)C (stereo not drawn)
inactive: HCT-15 colon 95.6% | HT29 colon 86.3% | SNB-75 CNS 89.5% | SNB-19 CNS 95.1% | U251 CNS 95.6% | PC-3 prostate 78.1% | SK-MEL-5 melanoma 97% | UACC-62 melanoma 94.9% | LOX IMVI melanoma 92.7% | SK-MEL-28 melanoma 99% | SK-MEL-2 melanoma 116% | SN12C renal 90.7% | UO-31 renal 68.9% | TK-10 renal 134% | ACHN renal 92.5% | CAKI-1 renal 93.2% | A498 renal 71.2% | CCRF-CEM leukemia 69.1% | MOLT-4 leukemia 82.1%
